MLL AF4-AF9 inh = inhibitors of AF4 peptide binding to AF9, primary screen, biochemical, AlphaScreen, biotin-AF4 peptide, FLAG-AF9, single point. 350,000 tested, 0.47% active. Protein AF-9 (Homo sapiens), P42568. inhibition, % at 10 µM;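 active means every replicate reaching a set inhibition limit, whatever the replicate mean, cut at about 25% in these data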
RAD52 anneal inh = RAD52 DNA annealing inhibitors, primary screen, biochemical, FRET, single point, set 2 | DNA repair protein RAD52 homolog (Homo sapiens), P43351 | recombinant RAD52 DNA annealing, FRET fluorescence | inhibition, % at 18.7 µM | 360,000 tested, 0.46% active;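 active means every replicate showing at least 50% inhibition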
miR122 inh = miR-122 Renilla sensor signal increase in Huh7, primary screen, miR-122 inhibitor project, cell-based, single point, plate reader | activation (reporter increase), % at 12.5 µM | AID 602342, 2012 | Huh7 miR-122 Renilla luciferase sensor, 48 h; neutral wells = 0, positive control = 100 | 340,000 tested, 0.3% active;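 active means mean replicate activation score at least 90 and every replicate individually at or above 90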;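 further: higher luciferase means less miR-122 activity so hits act as miR-122 inhibitors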
CASP6 VEID inh = human caspase-6 inhibitors, primary screen, biochemical, VEID-R110 fluorescence, single point, set 2; P55212; purified caspase-6, Z-VEID-R110 cleavage fluorescence; inhibition, % at 12.5 µM; 350,000 tested, 0.53% active;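 active means mean inhibition across replicates at least about 35%, with every replicate also reaching that limit, limit read from the data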
NSD2 inh = NSD2 histone methyltransferase inhibitors, primary screen, biochemical, AlphaScreen, single concentration, set 2; NSD2 peptide methylation, 120 min; inhibition, % at 12.5 µM; 310,000 tested, 0.54% active; in the data active means inhibition above about 50%
Target sequence (O96028 whole entry, looked up): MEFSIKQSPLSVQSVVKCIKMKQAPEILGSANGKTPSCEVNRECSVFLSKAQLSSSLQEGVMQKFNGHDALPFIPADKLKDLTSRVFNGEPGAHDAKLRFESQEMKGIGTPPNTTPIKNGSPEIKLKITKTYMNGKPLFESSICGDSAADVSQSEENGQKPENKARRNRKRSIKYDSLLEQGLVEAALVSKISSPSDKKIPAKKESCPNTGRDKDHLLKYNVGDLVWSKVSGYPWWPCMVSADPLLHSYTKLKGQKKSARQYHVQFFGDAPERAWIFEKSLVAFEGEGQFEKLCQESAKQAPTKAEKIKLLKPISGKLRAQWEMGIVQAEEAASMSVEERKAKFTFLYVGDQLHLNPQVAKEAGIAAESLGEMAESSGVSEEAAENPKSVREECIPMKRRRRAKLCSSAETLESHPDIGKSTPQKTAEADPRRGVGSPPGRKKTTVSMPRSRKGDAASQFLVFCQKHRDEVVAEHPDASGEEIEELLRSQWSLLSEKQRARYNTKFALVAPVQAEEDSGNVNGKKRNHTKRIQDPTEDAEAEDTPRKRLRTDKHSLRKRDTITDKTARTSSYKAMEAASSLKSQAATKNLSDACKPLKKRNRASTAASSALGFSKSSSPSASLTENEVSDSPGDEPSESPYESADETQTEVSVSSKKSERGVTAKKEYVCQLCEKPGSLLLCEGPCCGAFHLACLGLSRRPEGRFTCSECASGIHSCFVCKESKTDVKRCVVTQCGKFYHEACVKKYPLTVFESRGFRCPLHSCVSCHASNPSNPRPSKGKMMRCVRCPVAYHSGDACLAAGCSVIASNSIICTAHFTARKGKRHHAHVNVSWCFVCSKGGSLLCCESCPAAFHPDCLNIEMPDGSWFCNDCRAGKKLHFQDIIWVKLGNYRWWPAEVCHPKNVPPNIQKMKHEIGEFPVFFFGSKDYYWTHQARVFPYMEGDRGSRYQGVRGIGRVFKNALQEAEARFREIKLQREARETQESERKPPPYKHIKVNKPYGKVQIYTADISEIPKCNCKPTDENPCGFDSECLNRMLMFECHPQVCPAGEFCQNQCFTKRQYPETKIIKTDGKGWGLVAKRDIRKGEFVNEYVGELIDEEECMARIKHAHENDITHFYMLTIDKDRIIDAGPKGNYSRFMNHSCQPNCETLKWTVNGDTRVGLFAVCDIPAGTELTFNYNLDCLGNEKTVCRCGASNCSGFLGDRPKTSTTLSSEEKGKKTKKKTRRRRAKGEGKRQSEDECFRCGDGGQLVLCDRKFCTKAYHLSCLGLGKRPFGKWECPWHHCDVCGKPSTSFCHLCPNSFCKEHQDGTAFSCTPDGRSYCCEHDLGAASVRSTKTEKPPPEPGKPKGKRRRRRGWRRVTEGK
Each line names hits and unclear results; the compound was inactive in the other large screens; ! = not active in a repeat; [ ] = dose if it differs, or a comment. Shown are actives, neighbours in structure and some others; about 1.5% of the full set was active somewhere.

Cc1ccc(S(=O)(=O)N2[C@@H]3CNC[C@H]2C3c2ccc(/C=C/c3ccccc3)cc2)cc1 (some centres not stated)	RAD52 anneal inh 53! (no result: miR122 inh, NSD2 inh)
COc1ccc(/C=C2\SC(=S)N(C(Cc3ccccc3)C(=O)O)C2=O)cc1 (configuration not stated)	none (no result: miR122 inh)
Cc1ccc(-c2csc(NS(=O)(=O)c3cccc(F)c3)n2)o1	CASP6 VEID inh 40.7
C=CCC(NCc1ccccc1)c1ccc(C)o1 (configuration not stated)	none (no result: MLL AF4-AF9 inh, RAD52 anneal inh, CASP6 VEID inh)
CCOc1ccc(CSC2=NCCN2)cc1Cl	miR122 inh 277 (no result: MLL AF4-AF9 inh, RAD52 anneal inh, CASP6 VEID inh)
O=C(C[C@H]1C=C[C@H](NC(=O)c2ccncc2)[C@@H](CO)O1)NCc1ccncn1	none (no result: miR122 inh, NSD2 inh)
CCO/C=C1\C(=O)N(c2ccccc2)C(=O)c2ccccc21	none (no result: MLL AF4-AF9 inh, RAD52 anneal inh, CASP6 VEID inh, NSD2 inh)
C[C@@H]1CN([C@H](C)CO)C(=O)Cc2cc(NC(=O)c3ccncc3)ccc2O[C@@H]1CN(C)S(=O)(=O)c1ccc(Cl)cc1	none (no result: NSD2 inh)
CCOC(=O)CC1C(=O)NCCN1S(=O)(=O)c1cccc(C(F)(F)F)c1 (configuration not stated)	CASP6 VEID inh 42
CCc1noc(C)c1C(=O)Nc1ccc(S(=O)(=O)N2CCCC(C)C2)cc1 (configuration not stated)	CASP6 VEID inh 42
CCCOc1ccc2c(c1)C(=NN=C(N)N)c1cc(OCCC)ccc1-2	MLL AF4-AF9 inh 32
C[C@H]1CN([C@@H](C)CO)C(=O)c2cccc(NS(=O)(=O)c3cccs3)c2O[C@@H]1CN(C)Cc1ccncc1	none (no result: NSD2 inh)
Cc1nc(CC(=O)NNS(=O)(=O)c2ccc3ccccc3c2)cs1	none (no result: MLL AF4-AF9 inh, RAD52 anneal inh, CASP6 VEID inh)
O=S(=O)(c1ccccc1)N1[C@@H]2CNC[C@H]1C2c1ccc(-c2cccnc2)cc1 (some centres not stated)	none (no result: miR122 inh, NSD2 inh)
O=S(=O)(c1ccc(-c2ccccc2)cc1)N1[C@@H]2CNC[C@H]1C2c1ccc(-c2cccnc2)cc1 (some centres not stated)	RAD52 anneal inh 66 (no result: miR122 inh, NSD2 inh)
COc1ccc(C#Cc2ccc([C@@H]3[C@H](CO)N4CCCCN(C)C[C@@H]34)cc2)cc1	RAD52 anneal inh 63.3 (no result: NSD2 inh)
COc1ccc(NS(=O)(=O)c2cc(NC(=O)c3cnccn3)ccc2N2CCCC2)cc1	miR122 inh 104
Cc1ccc(S(=O)(=O)Nc2ccc3c(c2)C(=O)N([C@H](C)CO)C[C@H](C)[C@H](CN(C)C(=O)Nc2ccc(C(F)(F)F)cc2)OCCCC[C@@H](C)O3)cc1	none (no result: NSD2 inh)
CN(C)CC(=O)N1CCCCN2[C@@H](CO)[C@H](c3ccc(/C=C/c4ccccc4)cc3)[C@@H]2C1	RAD52 anneal inh 68.8 (no result: NSD2 inh)
O=C(O)c1cc(-c2ccc(/C=C3/SC(=S)N(Cc4ccccc4)C3=O)o2)ccc1Cl	CASP6 VEID inh 51
Cc1noc(C)c1NC(=O)Nc1cccc2c1O[C@@H](CN(C)Cc1ccc(Cl)c(Cl)c1)[C@H](C)CN([C@H](C)CO)C2=O	none (no result: NSD2 inh)
COc1ccc2cc(/C=N/NC(=O)CN3CCOCC3)c(Cl)nc2c1	none (no result: MLL AF4-AF9 inh, RAD52 anneal inh, miR122 inh, CASP6 VEID inh)
O=C(NCc1ccc(F)cc1)[C@H]1C[C@H]2C(=O)N3CCC[C@H]3C(=O)N2[C@H]1c1ccc(O)cc1	none (no result: miR122 inh, NSD2 inh)
COc1cccc(N2[C@@H](CC(=O)O)c3ccc(/C=C/C(=O)O)cc3S2(=O)=O)c1	CASP6 VEID inh 62 (no result: miR122 inh, NSD2 inh)
C[C@H]1CN([C@@H](C)CO)C(=O)c2cc(N(C)C)ccc2O[C@H]1CN(C)Cc1ccc(Oc2ccccc2)cc1	MLL AF4-AF9 inh 45 (no result: NSD2 inh)
CCCc1cn(CC[C@H]2CC[C@H](NC(=O)C3CCCCC3)[C@H](CO)O2)nn1	none (no result: NSD2 inh)
COc1ccc2c3c(n(C)c2c1)[C@@H](CO)N(C(=O)CC1CC1)CC31CN(C(=O)C2CCC2)C1	none (no result: miR122 inh, NSD2 inh)
C[C@H](CO)N1C[C@H](C)[C@@H](CN(C)Cc2ccc(Cl)c(Cl)c2)OCCCC[C@H](C)Oc2ccc(N(C)C)cc2C1=O	MLL AF4-AF9 inh 43 (no result: miR122 inh, NSD2 inh)
COc1ccc(CCN2CC(O)=C(c3nc(C)cs3)C2=N)cc1OC	miR122 inh 130 (no result: MLL AF4-AF9 inh, RAD52 anneal inh, CASP6 VEID inh)
COc1cccc(S(=O)(=O)Nc2ccc(C(O)(C(F)(F)F)C(F)(F)F)cc2)c1	miR122 inh 129 (no result: NSD2 inh)
O=C(C[C@@H]1C=C[C@@H](NC(=O)Cc2cccnc2)[C@H](CO)O1)Nc1ccc(-c2ccccc2)cc1	none (no result: miR122 inh, NSD2 inh)
Cc1ccc(N=Nc2ccc(O)c3ncccc23)cc1C	none (no result: miR122 inh, NSD2 inh)
OC(CNC1CCCC1)COc1ccc(-c2ccccc2)cc1 (configuration not stated)	none (no result: miR122 inh)
COc1cc(C2C3=C(COC3=O)Oc3cc4c(cc32)OCO4)ccc1O (configuration not stated)	none
CO[C@@H]1CN(C)C(=O)c2cc(NC(=O)c3nc4ccccc4s3)ccc2OC[C@@H](C)N(Cc2cncnc2)C[C@H]1C	none (no result: miR122 inh, CASP6 VEID inh, NSD2 inh)
O=S(=O)(Nc1ccc(C(O)(C(F)(F)F)C(F)(F)F)cc1)c1cccc2ccccc12	miR122 inh 102 (no result: NSD2 inh)
COCC(=O)Nc1ccc2c(c1)[C@@H]1C[C@H](CC(=O)N(C)C)O[C@H](CO)[C@@H]1O2	none (no result: NSD2 inh)
C[C@@H]1CCCCO[C@H](CN(C)C(=O)Nc2ccc(F)cc2)[C@@H](C)CN([C@@H](C)CO)C(=O)c2cc(NC(=O)NC3CCCCC3)ccc2O1	none (no result: NSD2 inh)
C/C=C/c1ccc([C@@H]2[C@H](CO)N(C(=O)C3CCCC3)C23CN(S(C)(=O)=O)C3)cc1	CASP6 VEID inh 58 (no result: miR122 inh, NSD2 inh)
C[C@@H]1CN([C@@H](C)CO)C(=O)Cc2cc(NC(=O)Cc3ccccc3)ccc2O[C@H]1CN(C)Cc1ccc(Oc2ccccc2)cc1	none (no result: NSD2 inh)
CC(=O)NC(CCc1ccc(Cl)c(Cl)c1)c1cccc(O)c(=O)c1 (configuration not stated)	MLL AF4-AF9 inh 30.4 (no result: miR122 inh)
C=CCN(CC=C)S(=O)(=O)c1ccc2nc(NC(=O)C(C)C)sc2c1	miR122 inh 122 (no result: MLL AF4-AF9 inh, RAD52 anneal inh, CASP6 VEID inh)
O=C(COc1ccc(Cl)cc1Br)OCC(=O)c1ccc[nH]1	CASP6 VEID inh 38
CC(C)NC(=O)N[C@H]1CC[C@H](CC(=O)O)O[C@H]1CO	none (no result: NSD2 inh)
O=C1CC(SC(=S)C2CCCC2=O)C(=O)N1 (configuration not stated)	CASP6 VEID inh 49 (no result: miR122 inh)
COc1ccc(CN(C(=O)c2ccc(-c3ccccc3)[nH]2)C(C(=O)NCC2CCCO2)c2ccc(C)o2)cc1 (configuration not stated)	miR122 inh 230.2 (no result: MLL AF4-AF9 inh, RAD52 anneal inh, CASP6 VEID inh)
CO[C@H]1CN(C)C(=O)c2cc(NC(=O)Nc3cc(F)ccc3F)ccc2OC[C@@H](C)N(C(=O)c2cnccn2)C[C@@H]1C	none (no result: miR122 inh, NSD2 inh)
CC(=Nc1ccccc1)c1sc2ccccc2c1O	MLL AF4-AF9 inh 26
C[C@H]1CN([C@@H](C)CO)C(=O)c2cc(N(C)C)ccc2O[C@@H]1CN(C)Cc1ccc(Oc2ccccc2)cc1	MLL AF4-AF9 inh 40 (no result: NSD2 inh)
C[C@@H]1CCCCO[C@H](CN(C)S(=O)(=O)c2ccccc2)[C@H](C)CN([C@H](C)CO)C(=O)c2cc(NS(=O)(=O)c3ccc(F)cc3)ccc2O1	none (no result: NSD2 inh)
CN(C)c1ccc2c(c1)[C@@H]1C[C@@H](CC(=O)NCc3ccccn3)O[C@@H](CO)[C@@H]1O2	CASP6 VEID inh 40 (no result: NSD2 inh)
Cc1ccc(NC(=O)c2sc(Cl)nc2C)c(C)c1	none (no result: MLL AF4-AF9 inh, RAD52 anneal inh, CASP6 VEID inh)
CN(C)CC(=O)N1CCCCN2[C@H](C1)[C@H](c1ccc(/C=C/c3ccccc3)cc1)[C@@H]2CO	none (no result: NSD2 inh)
C[C@@H]1CN([C@@H](C)CO)C(=O)c2cccc(NC(=O)c3cnccn3)c2O[C@@H]1CN(C)Cc1ccc(C(=O)Nc2ccccc2N)cc1	miR122 inh 129[16.7 µM] (no result: NSD2 inh)
CC(OC(=O)c1ccc(Br)o1)C(=O)NCC1CCCCC1 (configuration not stated)	none
O=C(C[C@H]1CC[C@@H]2[C@H](COC[C@@H](O)CN2C(=O)Nc2ccc(Cl)cc2)O1)NCCc1ccncc1	none (no result: NSD2 inh)
COc1cccc(C(=O)OC(C)C(=O)NCC2CCCCC2)c1 (configuration not stated)	CASP6 VEID inh 36.4

Screening data from PubChem BioAssay.
